Structures are written as SMILES. Where a name gives a salt, the structure may show the parent alone.

PARP1 L713F-nLuc biosensor (HCT116), sequence (P09874 whole entry L713F, looked up): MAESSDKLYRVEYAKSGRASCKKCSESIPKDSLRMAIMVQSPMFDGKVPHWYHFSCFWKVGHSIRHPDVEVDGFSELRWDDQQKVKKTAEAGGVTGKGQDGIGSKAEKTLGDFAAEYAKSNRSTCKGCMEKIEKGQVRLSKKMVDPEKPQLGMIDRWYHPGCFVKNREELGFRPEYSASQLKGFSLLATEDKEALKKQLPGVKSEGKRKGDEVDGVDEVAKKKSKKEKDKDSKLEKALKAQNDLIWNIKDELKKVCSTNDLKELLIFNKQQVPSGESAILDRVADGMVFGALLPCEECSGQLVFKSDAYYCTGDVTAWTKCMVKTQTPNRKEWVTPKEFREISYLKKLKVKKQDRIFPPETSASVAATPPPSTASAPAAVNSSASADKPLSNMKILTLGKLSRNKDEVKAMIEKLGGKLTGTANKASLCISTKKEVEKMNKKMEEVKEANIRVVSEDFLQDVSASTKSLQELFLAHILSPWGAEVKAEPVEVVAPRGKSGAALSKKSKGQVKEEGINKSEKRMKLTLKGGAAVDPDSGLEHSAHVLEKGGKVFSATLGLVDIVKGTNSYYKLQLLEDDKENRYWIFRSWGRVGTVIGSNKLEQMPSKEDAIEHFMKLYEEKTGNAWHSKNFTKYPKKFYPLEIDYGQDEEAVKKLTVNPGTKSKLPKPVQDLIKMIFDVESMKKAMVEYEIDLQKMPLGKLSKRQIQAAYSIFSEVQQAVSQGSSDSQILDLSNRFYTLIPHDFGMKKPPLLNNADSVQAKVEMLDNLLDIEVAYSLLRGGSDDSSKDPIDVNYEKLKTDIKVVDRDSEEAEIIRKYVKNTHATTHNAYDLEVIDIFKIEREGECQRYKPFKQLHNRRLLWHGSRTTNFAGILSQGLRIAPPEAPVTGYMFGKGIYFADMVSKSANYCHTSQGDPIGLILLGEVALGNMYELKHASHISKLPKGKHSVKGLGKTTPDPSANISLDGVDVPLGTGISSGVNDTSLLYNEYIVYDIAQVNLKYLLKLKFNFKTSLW

This experiment has as its target PARP1 L713F-nLuc biosensor (HCT116) (UniProt P09874). As to the kind of experiment: PARP1 L713F-nLuc/akaLuc ratio relative to DMSO control (biosensor stabilization) (fold change); higher = more PARP1 biosensor stabilization (target engagement / stabilizer), active = hit call of the paper. The note with it: stock concentration (mM; final µM = stock mM x 1): 10; 24 h.
As for `CC(C)(CCCCCC(O)CCCCCC(C)(C)C(=O)O)C(=O)O` [Bempedoic acid], the “PARP1 L713F-nLuc/akaLuc ratio” value is 1.02 (inactive). Under `CCOC(=O)CCNc1cc(N2CCc3ccccc3CC2)nc(-c2ccccn2)n1` [GSK-J4 (hydrochloride)] stands 1.45 (inactive); under `O=C(O)c1c[nH]c2cc(Cl)c(-c3ccc(C4(O)CCC4)cc3)cc12`, 0.446 (inactive); under `Nc1nc(Cl)nc2c1ncn2[C@H]1C[C@H](O)[C@@H](CO)O1` [Cladribine], 0.383 (inactive).

As for `C/C=C(/C)C(=O)O[C@H]1Cc2cc3ccc(=O)oc3cc2OC1(C)C` [Decursinol angelate], the “PARP1 L713F-nLuc/akaLuc ratio” value was 0.885 (inactive).

As to `O=S(=O)(c1cccc2cnccc12)N1CCNCC1`, the “PARP1 L713F-nLuc/akaLuc ratio” value is 0.882 (inactive). The value for `NC(=O)c1cccc2[nH]c(-c3ccc(C4CCCN4)cc3F)nc12` (centres undefined) was 4.24 (active); that for `Cc1nc(C(=O)NCC(=O)O)c(O)c2ccc(Oc3ccccc3)cc12` [Roxadustat] was 1.02 (inactive); that for `N#Cc1c[nH]c2ccc(-c3ccc(-c4c(O)cccc4O)cc3)cc12` was 0.933 (inactive).

Turning to `O=c1c2c([nH]n1-c1nc3ccccc3s1)CCCC2`, the “PARP1 L713F-nLuc/akaLuc ratio” value was 0.788 (inactive). Under `CN1CCCN(C(=O)c2cccc(-c3ccc(/C=C4/C(=O)Nc5ccc(Cl)cc54)o3)c2)CC1` stands 0.758 (inactive); under `O=C(Nc1ccccc1-c1cn2c(CN3CCNCC3)csc2n1)c1cnc2ccccc2n1`, 1 (inactive).

Take `Cc1[nH]nc(C(F)(F)F)c1Cc1sc2c(c1C(=O)N1C[C@](C)(O)CO1)c(=O)n(C)c(=O)n2C(C)C`: the “PARP1 L713F-nLuc/akaLuc ratio” value is 0.93 (inactive). On to `COc1cc2c(NC3CCN(C(C)C)CC3)nc(N3CCC(F)(F)CC3)nc2cc1OCCCN1CCCC1`, for which the “PARP1 L713F-nLuc/akaLuc ratio” value is 1.03 (inactive).
